# Measurements: PubChem BioAssay
# A number with no mark means an inactive call. Active and inactive are the calls of the source. Rule as the data show it, unless noted: active = inhibition above about 30%; inactive = the rest.
# Key:
# [1] = molecular target: Nuclear receptor coactivator 3 (Homo sapiens) (UniProt Q9Y6Q9); experiment: NCOA3 GAL4-fusion reporter inhibition – cell-based, luminescence, quadruplicate, confirmation (AID 588792;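 active = mean inhibition over 43.08%, the solvent-only control mean plus 3 SD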;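 also: 0% = DMSO treated cells and 100% = gossypol at 36 µM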); conditions: HEK293 GAL4-SRC3 luciferase reporter, at 3.6 µM, active compounds read high
# Chain of Nuclear receptor coactivator 3 (Homo sapiens) (Q9Y6Q9 whole entry, looked up, the tested form may be a part): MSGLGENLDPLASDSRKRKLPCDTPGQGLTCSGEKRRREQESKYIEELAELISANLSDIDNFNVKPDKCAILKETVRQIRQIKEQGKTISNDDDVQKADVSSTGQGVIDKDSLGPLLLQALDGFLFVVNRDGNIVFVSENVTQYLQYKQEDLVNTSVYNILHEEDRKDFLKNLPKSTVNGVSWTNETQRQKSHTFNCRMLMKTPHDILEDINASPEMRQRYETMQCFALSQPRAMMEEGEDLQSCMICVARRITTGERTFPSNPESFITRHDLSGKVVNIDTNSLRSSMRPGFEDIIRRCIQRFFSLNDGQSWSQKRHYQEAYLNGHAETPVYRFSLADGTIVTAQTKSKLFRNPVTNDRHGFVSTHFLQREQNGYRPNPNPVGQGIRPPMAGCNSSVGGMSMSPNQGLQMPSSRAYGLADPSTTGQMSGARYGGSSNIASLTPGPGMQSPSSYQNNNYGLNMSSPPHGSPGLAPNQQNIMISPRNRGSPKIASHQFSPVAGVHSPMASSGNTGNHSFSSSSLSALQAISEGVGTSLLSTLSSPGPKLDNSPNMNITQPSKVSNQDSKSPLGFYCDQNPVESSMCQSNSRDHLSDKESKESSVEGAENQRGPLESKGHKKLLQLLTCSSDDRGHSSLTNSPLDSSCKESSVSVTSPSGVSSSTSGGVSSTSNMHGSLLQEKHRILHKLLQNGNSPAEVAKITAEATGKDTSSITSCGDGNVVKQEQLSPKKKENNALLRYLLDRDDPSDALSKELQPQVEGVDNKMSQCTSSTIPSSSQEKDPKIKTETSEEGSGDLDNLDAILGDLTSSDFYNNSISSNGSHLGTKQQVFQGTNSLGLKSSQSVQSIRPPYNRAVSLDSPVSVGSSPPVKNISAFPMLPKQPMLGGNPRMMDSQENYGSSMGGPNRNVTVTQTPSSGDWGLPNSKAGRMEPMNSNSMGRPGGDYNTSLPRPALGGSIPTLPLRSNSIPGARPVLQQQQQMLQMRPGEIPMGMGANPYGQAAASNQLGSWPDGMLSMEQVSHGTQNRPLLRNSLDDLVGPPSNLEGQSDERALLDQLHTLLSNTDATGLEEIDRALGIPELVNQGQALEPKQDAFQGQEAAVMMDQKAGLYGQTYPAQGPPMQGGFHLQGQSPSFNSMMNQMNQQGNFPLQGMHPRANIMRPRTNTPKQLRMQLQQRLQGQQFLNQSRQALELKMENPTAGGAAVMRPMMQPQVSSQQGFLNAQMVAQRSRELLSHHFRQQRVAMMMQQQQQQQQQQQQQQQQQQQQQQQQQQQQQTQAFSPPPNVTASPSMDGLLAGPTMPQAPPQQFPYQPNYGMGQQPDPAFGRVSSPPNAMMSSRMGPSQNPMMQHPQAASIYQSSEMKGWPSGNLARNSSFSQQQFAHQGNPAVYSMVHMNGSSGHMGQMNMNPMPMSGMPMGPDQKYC
# [2] = tested on: transactivating tegument protein VP16 (Human herpesvirus 1), Gal4-VP16 luciferase reporter; experiment: repression of VP16-driven luciferase reporter – cell-based, luminescence, high throughput, counter-screen for SRC3 inhibitor project (AID 588794); conditions: mammalian cells, at 3.6 µM, active compounds read high
Compound,inhibition [1],inhibition [2]
CC(=O)Nc1cccc(C(=O)/C=C/c2ccc(Br)cc2)c1,10.8%,11%
CC(C)OP(=O)(OC(C)C)/C(C=O)=N\Nc1ccc([N+](=O)[O-])cc1,7.9%,2.13%
COc1ccc(N2CCN(c3nc(NCCc4ccc(OC)c(OC)c4)nc(OC)n3)CC2)cc1,6.14%,1.14%
COc1cc(C(=O)N/N=C/c2coc3ccc(Cl)cc3c2=O)ccc1O,24.2%,15.9%
O=C(N/N=C/c1c(O)ccc2ccccc12)c1ccc(Br)o1,57.3% (active),43.2% (active)
N=c1c(C(=O)NCC2CCCO2)cc2c(=O)n3ccccc3nc2n1Cc1cccnc1 (stereo not given),-8.73%,-5.19%
C=C(C(=O)c1ccccc1)C(CC(=O)c1ccccc1)c1ccccc1 (stereo not given),25.9%,41.1% (active)
CC(=O)c1ccc(N2CCN(C(=O)c3nn(Cc4ccccc4)c(=O)c4ccccc34)CC2)cc1,13.9%,-1.19%
O=c1[nH]oc2cc(Cl)ccc12,3.14%,-1.43%
CC(=O)c1ccc(Nc2c3c(nc4ccccc24)CCCC3)cc1,32.7%,-3.62%
Brc1ccc2ncc3ccccc3c2c1,40.2%,19.1%
Cc1[nH]n(C)c(=O)c1N=Nc1ccc(S(C)(=O)=O)cc1,8.44%,-1.15%
O=c1c2ccccc2cnn1CCOc1ccccc1,-15.3%,-21.5%
COc1ccc(C(=O)Nc2ccc(N3CCN(C(=O)c4ccccc4C)CC3)cc2)cc1,28.4%,25.1%
CC(=O)N(Cc1ccc(F)cc1)C1=C(NCc2ccccc2)C(=O)c2ccccc2C1=O,30.9%,31.9% (active)
